# TDP1 cell noCPT – qHTS for Inhibitors of human tyrosyl-DNA phosphodiesterase 1 (TDP1): qHTS in cells in absence of CPT; DT40 Tdp1-/- hTDP1 cells, no CPT, ATP luminescence, 48 h; Potency, µM (highest dose often 46.2 µM), inactives show at the highest dose activity change, negative = growth inhibition, actives largely listed as inhibitors; 15% of 420,000 active; note: potency is the fitted concentration of half-maximal effect; nearly all actives have a fitted effect of over 55% in size
#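 Chicken DT40 Tdp1-/- cells complemented with human TDP1, screened without camptothecin (DMSO vehicle only), 400 cells/well. Compounds pin-transferred, cells incubated at 37 °C for at least 48 hr. Growth read as ATP-dependent luminescence (CellTiter-Glo, 30 min at RT).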
# TDP1 cell CPT – qHTS for Inhibitors of human tyrosyl-DNA phosphodiesterase 1 (TDP1): qHTS in cells in presence of CPT. chicken DT40 Tdp1-/-;hTDP1 cells + 20 nM CPT, ATP luminescence, 48 h. Potency, µM (series often up to 46.2 µM), for inactives: at the highest dose activity change, negative = growth inhibition, usual class: inhibitors. 12% of 420,000 active. AID 686979, 2013; note: potency is the fitted concentration of half-maximal effect; nearly all actives have a fitted effect of over 55% in size
#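 Cell growth measured by CellTiter-Glo luminescence after a minimum 48 h, 37 C compound exposure with 20 nM CPT in Tdp1-knockout DT40 cells stably expressing hTDP1, seeded 400/well; qHTS titration format.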
# HT1080 IDH1KD tx – qHTS for induction of synthetic lethality in tumor cells producing 2HG: qHTS for the HT-1080-IDH1KD cell line; HT-1080 IDH1 knockdown viability, ATP luminescence, 48 h; Potency, µM (top dose mostly 46.1 µM), without a hit: top-dose activity, negative = toxicity, most hits filed as cytotoxic; 2% of 360,000 active; AID 686971, 2013;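 note: potency is the fitted concentration of half-maximal effect; 0% = DMSO wells and -100% = cell-free medium wells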
#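 CellTiter-Glo luminescence after 48 h compound exposure at 37 degrees C of IDH1-knockdown HT-1080 cells in 5% FBS RPMI. %Activity scaled between DMSO wells and cell-free media wells, with curves fitted and assigned curve classes.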
# HT1080NT lethal – qHTS for induction of synthetic lethality in tumor cells producing 2HG: qHTS for the HT-1080-NT fibrosarcoma cell line; HT-1080-NT fibrosarcoma viability, CellTiter-Glo ATP luminescence, 48 h; Potency, µM (top dose mostly 46.1 µM), inactives show top-dose activity, negative = less viability, actives largely listed as cytotoxic; 1.6% of 360,000 active;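 note: NT is the 2HG producing partner of a matched IDH1 knockdown line; potency is the fitted concentration of half-maximal effect; 0% = DMSO-treated cells and -100% = media-only wells without cells; nearly all actives have a fitted effect of over 55% in size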
#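 Viability of the 2HG-overproducing fibrosarcoma line after 48 hours of compound exposure at 37 degrees C was determined by luminescence with CellTiter-Glo, and concentration-effect curves were then fitted and categorized.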
# ALOX12 inh – Primary qHTS assay for inhibitors of human arachidonate 12S-lipoxygenase (ALOX12): Round 2; 1.1% of 580,000 active; Potency, µM (doses to about 108 µM), for inactives: top-dose activity change, negative = inhibition, most hits filed as inhibitors; Polyunsaturated fatty acid lipoxygenase ALOX12 (Homo sapiens), P18054; purified 12hLO, xylenol orange hydroperoxide absorbance; note: potency is the fitted concentration of half-maximal effect
# Target sequence (P18054 whole entry, looked up): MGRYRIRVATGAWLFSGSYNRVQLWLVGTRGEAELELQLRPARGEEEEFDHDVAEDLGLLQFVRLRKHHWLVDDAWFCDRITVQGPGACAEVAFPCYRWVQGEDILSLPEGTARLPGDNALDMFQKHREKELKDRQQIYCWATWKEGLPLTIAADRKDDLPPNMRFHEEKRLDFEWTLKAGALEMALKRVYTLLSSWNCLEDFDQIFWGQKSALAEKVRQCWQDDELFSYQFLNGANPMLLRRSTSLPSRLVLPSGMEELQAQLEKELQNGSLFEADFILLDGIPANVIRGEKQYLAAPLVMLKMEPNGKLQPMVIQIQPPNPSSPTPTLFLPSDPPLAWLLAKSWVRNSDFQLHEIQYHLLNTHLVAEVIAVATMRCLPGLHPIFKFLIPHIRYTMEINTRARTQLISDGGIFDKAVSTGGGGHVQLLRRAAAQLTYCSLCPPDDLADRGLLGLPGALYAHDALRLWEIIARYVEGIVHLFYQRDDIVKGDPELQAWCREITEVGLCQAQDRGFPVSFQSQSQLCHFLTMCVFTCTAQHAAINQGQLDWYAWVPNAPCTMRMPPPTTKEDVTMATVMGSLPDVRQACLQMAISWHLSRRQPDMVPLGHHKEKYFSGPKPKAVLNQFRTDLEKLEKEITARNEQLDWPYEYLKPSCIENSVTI
#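 Hydroperoxide product was detected by ferrous iron/xylenol orange as the 573 to 405 nm absorbance ratio. Arachidonic acid at 40 uM (final) was turned over for 30 min at room temperature by 150 nM human 12hLO, pH 7.0 Hepes buffer, after 15 min compound preincubation.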
# IL-1B inflam inh – qHTS for Inhibitors of Inflammasome Signaling: IL-1-beta AlphaLISA Primary Screen; THP-1 LPS/ATP IL-1B secretion, AlphaLISA, 16 h; stronger effect = lower value; activity change, % at 57.5 µM; 4.7% of 360,000 active; in the data active = activity change below about -50%; inconclusive = mostly about -30% to -49%
#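 Secreted IL-1B measured by AlphaLISA bead assay after 16 h compound exposure of THP-1 cells; compounds (final up to 57.5 uM) added 1 h before LPS (250 ng/mL) and ATP (1.25 mM) stimulation; lower signal means less secretion.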
# Active calls of the source: *; i = inactive; u = inconclusive; x = not tested or not shown; ! = not confirmed by another sample; [ ] = remark or other dose. The entries come from a sample that favours hits as a whole. Unless noted, calls come from the whole dose curve; as a rule, active = well fitted curve in the direction sought with a large enough effect; inconclusive = small, poorly fitted or top-dose-only effect, or another doubt; inactive = no such curve, though single readings can be large; an effect the other way counts as inactive or inconclusive. Unless noted, % is set by controls: 0 for no effect and ±100 for the full control effect.
SMILES,TDP1 cell noCPT,TDP1 cell CPT,HT1080 IDH1KD tx,HT1080NT lethal,ALOX12 inh,IL-1B inflam inh
Cc1cnc2c(C)ccc(C)c2c1/C=C/c1ccc(N(C)C)cc1,16µM*,u,x,x,x,x
CCN(Cc1noc(C2CCC2)n1)C(=O)C1CCN(c2ccccc2)C1=O (stereo unspecified),x,x,x,x,-16%,x
CC(C)CN1C(=O)c2cccn2CC1C(=O)NCC1CCN(Cc2ccc(F)cc2)CC1 (stereo unspecified),x,x,x,x,6%,x
C[C@]12CCC(=O)C=C1CC[C@@H]1[C@@H]2CC[C@@]2(C)[C@H]1CC[C@@]21CCC(=O)O1,9.2µM*,u,-1%,-1%,u,-13
COc1ccc2cc3cc(C(=O)NCC4COc5ccccc5O4)oc3nc2c1 (stereo unspecified),16µM*,u,u,u,-21%,-10
Cc1cccc(N2CCN(C(=O)c3ccc4c(c3)N(Cc3cccc(Cl)c3)C(=O)c3ccccc3S4=O)CC2C)c1 (stereo unspecified),6.5µM*,5.8µM*,x,x,-28%,x
CCOc1ccc2[nH]cc(C(=O)NCc3ccccc3)c(=O)c2c1,21µM*,16µM*,-2%,-13%,299%,-10
CCOC(=O)C1(CCCc2ccccc2)CCN(C(=O)c2cc(C)nc(C)n2)CC1,u,u,11%,8%,69%,29
CCCC1=Nc2cc(C(=O)NCc3ccc(OC)cc3)ccc2Sc2ccc(C)cc21,9.2µM*,15µM*,x,x,-25%,x
CC(C)S(=O)(=O)c1csc(NC(=O)Nc2cc(Cl)ccc2Cl)c1Cl,u,16µM*,0%,2%,i,-101*
Cc1cc(C(O)c2ncc(-c3ccccc3)[nH]2)ccc1F (stereo unspecified),u,16µM*,-5%,-6%,x,23
CC1(C)CC(N=c2cc(-c3ccccc3)oc3ccc(Cl)cc23)CC(C)(C)N1,5.8µM*,5.2µM*,16µM*,7.3µM*,u,-102*
CCn1c(C(=O)N2CCC(C(=O)NCCc3ccccc3)CC2)cc2sccc21,26µM*,u,x,x,-14%,x
COc1ccc(/C=C2\Sc3ccc(C(=O)N4CCN(Cc5ccccc5)CC4)cc3N(C)C2=O)cc1OC,3.3µM*,5.2µM*,-24%,u,-1%,0
O=C(NCc1ccco1)C(c1ccccc1)c1ccccc1,x,x,x,x,-34%,x
O=C(O)[C@H]1CCCC[C@H]1C(=O)Nc1ccc(Nc2ccccc2)cc1,u,-13%,-1%,1%,0%,-9
CCOC(=O)C1=C(C)N=C2SC=C(CC(=O)NCC3CC3)N2C1c1ccccc1OC (stereo unspecified),x,x,x,x,9%,x
Cc1cccc(C)c1OCCCCn1c(C2CC(=O)N(c3ccc(F)cc3)C2)nc2ccccc21 (stereo unspecified),15µM*,13µM*,x,x,32µM*,x
COc1ccc2c(c1)[C@]1(C[C@H](O)CO1)C(=O)N2C,3%,10%,12%,17%,0%,43
NS(=O)(=O)c1cccc(NC(=O)COC(=O)Cn2cnc3ccccc32)c1,18%,1%,u,12%,0%,15
O=C(/C=C/c1cccc(O)c1)c1cccc(O)c1,x,x,x,x,-22%,x
O=C(c1ccc2c(c1)N(Cc1cccc(Cl)c1)C(=O)c1ccccc1S2)N1CCOCC1,u,18µM*,x,x,-15%,x
Cc1ccccc1OCC(=O)NCC(=O)N/N=C/c1cccc([N+](=O)[O-])c1,x,x,x,x,-5%,x
CC(C)NC(=O)N(C1CC1)C1CCOC2(CCN(C(=O)Cc3ccccc3)CC2)C1 (stereo unspecified),x,x,x,x,19%,x
CCOC(=O)c1c(S(=O)(=O)N2CCOCC2)nn(CC)c1C,x,x,x,x,-7%,x
SMILES,TDP1 cell noCPT,TDP1 cell CPT,HT1080 IDH1KD tx,HT1080NT lethal,ALOX12 inh,IL-1B inflam inh
COc1ccc(-c2nc3c(Cl)cc(C(F)(F)F)cn3c2Cc2cccc(F)c2)cc1OC,18µM*,23µM*,-4%,0%,-2%,u
CCOC(=O)C1=C(CC)Nc2ccccc2N/C1=N\S(=O)(=O)c1ccc2ccccc2c1,-15%,-19%,15µM*,18µM*,3%,37
COc1cc(/C=C/C(=O)c2ccc(C#N)cc2)cc(Br)c1O,x,x,x,x,8.9µM*,x
CC(C)CC(N)c1csc(Nc2ccc(S(C)(=O)=O)cc2)n1 (stereo unspecified),-12%,-30%,-24%,-11%,7%,-1
Cc1ccc(/C=N/NC(=O)C2COc3ccccc3O2)s1 (stereo unspecified),1.6µM*,1.2µM*,1.8µM*,u,-14%,-12
CCN1CCN(Cc2ccc(NC(=O)c3cc(NC(=O)C4=NN(c5ccccc5)C(=O)C4)cc(OC)c3)cc2C(F)(F)F)CC1,u,u,-2%,-3%,u,-3
CCOC(=O)c1[nH]c2c(c1Cc1ccccc1)C(=O)CC(c1ccc(OC)cc1)C2 (stereo unspecified),21µM*,21µM*,x,x,-11%,x
O=C(CN1C(=O)S/C(=C\c2ccc(C(=O)O)cc2)C1=O)Nc1ccccc1,-1%,-2%,-7%,-3%,11%,-4
CCn1c2c(c(=O)[nH]c1=O)C(c1ccccc1)C1=C(CC(C)(C)CC1=O)N2 (stereo unspecified),x,x,x,x,54%,x
Cc1cc(Br)ccc1NC(=O)c1c(C)oc2ncnc(N3CCCCC3)c12,16µM*,16µM*,x,x,u,x
Cc1cccc(NC(=O)CN2CCN(C(=O)C(C)Oc3ccc(C#N)cc3)CC2)c1C (stereo unspecified),-9%,-29%,-5%,-1%,0%,0
O=C(O)c1ccccc1-c1ncc(-c2ccc(F)cc2)o1,x,x,x,x,-31%,x
CCN(CC)S(=O)(=O)c1ccc(Cl)c(C(=O)N2CCCC2C(=O)O)c1 (stereo unspecified),x,x,x,x,-2%,x
COc1ccc(Cl)cc1/C=C1/C(=O)ON=C1C,u,u,3%,-8%,32µM*,-9
O=c1c2c([N+](=O)[O-])cc([N+](=O)[O-])cc2sn1-c1ccc(Br)cc1,u,10µM*,-2%,-4%,x,-18
OC(c1ccccn1)c1c[nH]c2ccccc12 (stereo unspecified),-21%,-10%,-1%,0%,u,-1
Cc1cc(C(=O)COc2ncnc3ccccc23)c(C)n1C(C)C,x,x,x,x,-4%,x

# Screening data deposited in PubChem BioAssay by National Center for Advancing Translational Sciences (NCATS).
